Source: PubChem BioAssay (NCI)
About 83,000 compounds went through this panel and 20% of them were active in at least one assay; those are over-represented in the sample as a whole.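 Single-dose data. Exposure time 48 hours. Values below 10 considered active.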 Unmarked numbers belong to inactive results. Activity calls are given as the source filed them.

Columns and labels:
Experiment in all cases: NCI-60 one-dose screen, 48 h (100 = growth as untreated, 0 = no growth, -100 = all killed)
Details in all cases: 10 µM unless noted
[1] = test system: SR leukemia
[2] = test system: RPMI-8226 leukemia
[3] = test system: OVCAR-8 ovarian
[4] = test system: OVCAR-5 ovarian
[5] = test system: OVCAR-4 ovarian
[6] = test system: SK-OV-3 ovarian
[7] = test system: IGROV1 ovarian
[8] = test system: OVCAR-3 ovarian
[9] = test system: NCI/ADR-RES ovarian
[10] = test system: HS 578T breast

SMILES | growth [1] | growth [2] | growth [3] | growth [4] [%] | growth [5] | growth [6] | growth [7] | growth [8] | growth [9] | growth [10] [%]
NC(CC(N)C(=O)O)C(=O)O (configuration not stated) | 89.9% | 98.6% | 100% | 97 | 99.2% | 111% | 108% | 107% | 107% | –
O=C(Nc1ccc(I)cc1)c1cccc([N+](=O)[O-])c1O | 31.6% | 6.95% (active) | 17.1% | 43.4 | 19.1% | -2.55% (active) | 30.4% | 7.89% (active) | 9.57% (active) | 42.6
O=C(Nc1ccc(F)cc1)c1cc([N+](=O)[O-])ccc1O | 83.7% | 32.4% | 76.2% | 86.1 | 70.5% | 84% | 66.3% | 56.1% | 72.9% | 64
CNC(C)=O | 88.2% | 103% | 102% | 95.8 | 104% | 102% | 105% | 75.8% | 102% | –
COc1ccc(NC(=O)CSc2nc3ccccc3c(=O)n2-c2ccccc2C(F)(F)F)c(OC)c1OC | 103% | 93.1% | 98% | 97.5 | 97.3% | 89.4% | 127% | 104% | 102% | –
Clc1nc2ccccc2nc1CI | 8.99% (active) | 77.6% | 90.4% | 109 | 94.3% | 104% | 72.7% | 123% | 98.9% | 115
CC1(C)OC2COC3(C(=O)O)OC(C)(C)OC3C2O1 (configuration not stated) | 121% | 109% | 108% | 90.1 | 116% | 103% | 109% | 108% | 101% | –
COc1ccc(-c2nc3sccn3c2-c2ccnc(NCCCNS(=O)(=O)c3ccc(F)cc3)n2)cc1 | 14.8% | 5.74% (active) | 6.98% (active) | 77 | 17.1% | 39.5% | 16.3% | 20.9% | -5.58% (active) | 32.5
COc1ccccc1OCC(=O)Nc1sc2c(c1C(N)=O)CCC2 | 65.2% | 66.2% | 76.9% | 107 | 83.2% | 69.9% | -10.4% (active) | 92.1% | 79.1% | 55.5
COc1ccc(C(=O)/C=C/c2cccc([N+](=O)[O-])c2)c(OC)c1 | 4.78% (active) | -16.8% (active) | 18.2% | 41.9 | 26.6% | 77% | 7% (active) | 18.6% | 11.2% | 74.6
COc1ccc(-c2cn[nH]c2-c2cc(OC)c3c(c2)OCO3)cc1 | 5.61% (active) | -1.3% (active) | 11.7% | 46.1 | 51% | -1.1% (active) | -17.2% (active) | -12.3% (active) | 5.12% (active) | –
COc1cc(NCCN=C(N)NC(N)=NC(C)C)c2ncccc2c1 | 74.8% | 73.3% | 87% | 80.2 | -40.1% (active) | 92.3% | -4.12% (active) | 6.45% (active) | 99.4% | –
O=C1CCCCC=C1C[N+](=O)[O-] | 2.57% (active) | 60.6% | 86.8% | 104 | 94.9% | 99.1% | 91.6% | 61% | 101% | –
CCCOC(=O)C1(O)CCCC1 | 94.4% | 96.5% | 102% | 87.2 | 102% | 111% | 107% | 129% | 108% | –
COc1ccc(/C=C/C(=O)c2ccc(B(O)O)cc2)cc1O | 19.6% | 6.12% (active) | 89.9% | 88.2 | 114% | 82.7% | 56.2% | 58.5% | 92.3% | 70.7
CC/C=C\C[C@H](O)C/C=C1/C(=O)C(Cl)=C[C@@H]1C/C=C\CCCC(=O)O | 10.9% | 14.7% | 10.9% | 97.1 | 63.2% | 99.7% | 82.7% | 28.9% | 57.1% | 75.9
CCN(Cc1ccc(CN(CC)C(=O)C(Cl)(Cl)Cl)cc1)C(=O)C(Cl)(Cl)Cl | 32.8% | 32.5% | 89.6% | 101 | 74.7% | 91.2% | 94.9% | 74.4% | 86.6% | –
CCC(C)NCC(=O)O (configuration not stated) | 93.5% | 90.1% | 110% | 96 | 105% | 106% | 110% | 111% | 110% | –
CCCCC[C@@H]1Cc2cc(O)c(C(=O)O)c3c2[C@H](C[C@@]2(CCCO2)O3)O1 | 64.4% | 98.7% | 101% | 104 | 94.2% | 113% | -4.39% (active) | 107% | 96.1% | 122
CCOC(=O)/C=C\C(=O)NC(N)=O | 97.3% | 98.5% | 104% | 113 | 120% | 95.9% | 104% | 110% | 106% | 102
COc1ccc(Cn2c(SC)nc(=O)n(Cc3ccc(Cl)cc3)c2=O)cc1 | 84.4% | 92.8% | 96% | 92.1 | 98% | 106% | 102% | 102% | 95.4% | 94
CCCCCCCCCCCCCCCCC(Br)C(=O)O (configuration not stated) | 105% | 84.6% | 103% | 99.3 | 97.8% | 118% | 125% | 100% | 110% | –
COc1ccc(C2=NN(c3ccc(S(N)(=O)=O)cc3)C(c3cn(-c4ccccc4)nc3-c3ccc(Cl)cc3)C2)cc1 (configuration not stated) | 77.9% | 78% | 91.1% | 114 | 107% | 97.7% | 105% | 92.4% | 90.1% | 109
COc1cccc(-c2nc3sccn3c2-c2ccnc(NCCCNS(=O)(=O)c3ccccc3)n2)c1 | 50.7% | 28% | 29.6% | 128 | 55.7% | 73% | 55.3% | 48.2% | 23.1% | 103
O=C(O)c1ccc(-n2cc(CNc3ccc(C(F)(F)F)cc3)c(-c3ccccc3)n2)cc1 | 84.1% | 76.6% | 79.8% | 119 | 95.4% | 103% | 111% | 96.1% | 101% | 93.7
O=S(=O)(NCCCNc1nccc(-c2c(-c3ccc(F)c(O)c3)nc3sccn23)n1)c1ccc(Cl)cc1 | 61.6% | 43.1% | 52.9% | 129 | 99.1% | 85.3% | 80.2% | 88.7% | 103% | 91.1
COc1cccc(/C=C2\SC(N3CCN(c4ccccn4)CC3)=NC2=O)c1 | 89.7% | 85.8% | 100% | 113 | 110% | 111% | 103% | 100% | 103% | 95.8
COc1ccc(C2CC(c3cccs3)=NN2c2ccc(S(=O)(=O)NC(=O)NCc3cccc(OC)c3)cc2)cc1 (configuration not stated) | 75.8% | 95.3% | 107% | 113 | 103% | 82.6% | 108% | 106% | 103% | 97.5
CCC1CCc2nc3sc(C(=O)Nc4ccccc4F)c(N)c3cc2C1 (configuration not stated) | 16.8% | 47.5% | 83.3% | 87.6 | 90.9% | 80.7% | 88.3% | – | – | 70
